The entries come from a sample that favours hits as a whole.
12-LOX inh – ALOX12 (human) lipoxygenase inhibition; purified 12hLO, xylenol orange hydroperoxide absorbance; Potency, µM (series often up to 108 µM), inactives show at the highest dose activity change, negative = inhibition, usual class: inhibitors; 580,000 tested, 1.1% active; note: % is set by controls: 0 for no effect and ±100 for the full control effect
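Hydroperoxide product was detected by ferrous iron/xylenol orange as the 573 to 405 nm absorbance ratio. Arachidonic acid at 40 uM (final) was turned over for 30 min at room temperature by 150 nM human 12hLO, pH 7.0 Hepes buffer, after 15 min compound preincubation.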
Sfp PPTase inh – Sfp phosphopantetheinyl transferase inhibition. 310,000 tested, 3.5% active. AID 1490. Potency, µM, inactives show largest response in the series, negative = inhibition, usual class: inhibitors. Biochemical Sfp PPTase activity, qHTS. Q9F4F7;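 note: the enzyme is Sfp with the accession as filed and its product quenches rhodamine fluorescence; 0% = enzyme reaction without inhibitor and -100% = no enzyme wells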
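Fluorescence-quenching assay with 15 nM Sfp, 5 uM rhodamine-CoA and 12.5 uM BHQ-2-labelled ybbR peptide in pH 7.6 Hepes/MgCl2 buffer. Enzyme was pre-incubated with compound for 15 min at room temperature. Rate was taken from the 30-min fluorescence change (525/598 nm).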
G9a inh – inhibitors of human histone lysine methyltransferase G9a. Q96KQ7. G9a H3K9 monomethylation, AlphaScreen, 2 h. Potency, µM (doses to about 102 µM), for the others: at the top dose activity, negative = inhibition, usual class: inhibitors. 350,000 tested, 8.8% active. AID 504332; note: % is set by controls: 0 for no effect and ±100 for the full control effect; nearly all actives have a fitted effect of over 75% in size
Target sequence (Q96KQ7 913-1193 limits assumed): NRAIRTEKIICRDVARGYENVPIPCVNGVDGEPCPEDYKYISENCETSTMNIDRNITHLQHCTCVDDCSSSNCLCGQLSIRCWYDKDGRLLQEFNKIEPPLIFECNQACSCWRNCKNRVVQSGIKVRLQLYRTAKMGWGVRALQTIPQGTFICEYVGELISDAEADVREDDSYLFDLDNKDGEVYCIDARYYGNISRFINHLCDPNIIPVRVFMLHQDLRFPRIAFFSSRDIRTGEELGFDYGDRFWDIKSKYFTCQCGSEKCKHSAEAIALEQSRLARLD
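Enzyme 20 nM + cpd, 15 min RT; add b-H3K9 pep 500 nM / SAM 20 uM; 2 h RT; anti-H3K9me1 Ab 0.5 ug/mL + SA donor / anti-rabbit acceptor beads 20 ug/mL each, 10 min; AlphaScreen read.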
GRP78 ERSR act – ER stress response induction in glioma | U87-MG GRP78 promoter luciferase reporter, 16 h | 420,000 tested, 0.02% active | Potency, µM, without a hit: at the top dose activation, hits mostly activators | AID 602332; note: series mostly up to about 76 µM; % of control where 0% means no effect; nearly all actives have a fitted effect of over 35% in size
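Stably transfected U87-MG human glioma cells carrying a GRP78-based luminescent sensor were seeded at 1000 cells/well, pin-dosed with compounds and incubated 16 h. Luciferase reagent was then added, and end-point luminescence was read after 10 min at room temperature.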
VDR inhibitor – inhibitors of human vitamin D receptor; AID 504847; 400,000 tested, 0.93% active; VDR-SRC2-3 peptide fluorescence polarization, 2 h; P11473; Potency, µM, for inactives: max response, negative = inhibition, most hits filed as inhibitors; note: % is set by controls: 0 for no effect and ±100 for the full control effect
Target sequence (P11473 whole entry, looked up): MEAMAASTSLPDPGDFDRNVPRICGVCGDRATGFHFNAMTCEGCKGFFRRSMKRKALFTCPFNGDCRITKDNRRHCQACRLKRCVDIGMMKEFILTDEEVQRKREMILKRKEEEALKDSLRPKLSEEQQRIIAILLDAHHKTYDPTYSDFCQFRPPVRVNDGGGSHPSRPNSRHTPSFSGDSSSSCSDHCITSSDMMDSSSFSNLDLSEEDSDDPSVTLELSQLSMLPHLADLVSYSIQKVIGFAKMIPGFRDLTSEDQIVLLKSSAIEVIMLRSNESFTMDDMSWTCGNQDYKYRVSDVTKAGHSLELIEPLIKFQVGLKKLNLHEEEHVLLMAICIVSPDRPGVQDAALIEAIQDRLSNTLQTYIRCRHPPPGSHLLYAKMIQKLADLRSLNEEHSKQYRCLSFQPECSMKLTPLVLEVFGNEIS
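VDR–SRC2-3 interaction, FP format. Cmpds 23 nl via pintool, brief spin, 2 h ambient incubation.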
The depositor's hits bear a star; u = inconclusive; x = no result shown; ! = not active in a repeat; [ ] = remark or other dose. Calls come from the whole dose curve; as a rule, active = well fitted curve in the direction sought with a large enough effect; inconclusive = small, poorly fitted or top-dose-only effect, or another doubt; inactive = no such curve, though single readings can be large; an effect the other way counts as inactive or inconclusive. Potency is the fitted concentration of half-maximal effect.

SMILES	12-LOX inh	Sfp PPTase inh	G9a inh	GRP78 ERSR act	VDR inhibitor
CC(=O)C1=C(c2ccccc2)NC(=S)NC1c1ccc(O)c(O)c1 (configuration not stated)	u	-20%	8.9µM*	-2%	-2%
COc1cc(/C=C2/CCC/C(=C\c3cc(O)c(OC)c(Cl)c3)C2=O)cc(Cl)c1O	4%	-3%	35µM*	-9%	-23%
CCC(C)c1ccc(NC(=O)C2CCCCC2)cc1 (configuration not stated)	-1%	x	x	x	x
Brc1ccc(-c2cc3ccccn3c2)cc1	14µM*	x	x	x	x
C=CCNC(=S)NNC(=O)CSc1nc2ccccc2s1	2%	5%	28µM*	-1%	-12%
COc1ccc2c(-c3ccccc3)cc(SCC(=O)N3CCOC(C)C3)nc2c1 (configuration not stated)	5%	x	x	x	x
COc1ccccc1N(O)C1CC(=O)N(c2ccc(Br)cc2)C1=O (configuration not stated)	u	-61%	u	9%	50µM*
CN1CCN(CC(=O)c2ccccc2F)CC1	u	56µM*	4.5µM*	-8%	-12%
COc1ccc(C(=O)NN2C(=O)C3C4C=CC(O4)C3C2=O)cc1 (configuration not stated)	11%	22µM*	4.5µM*	4%	17%
Cc1cc(Cl)nc2c(C)c(Cl)ccc12	23%	x	x	x	x
COC(=O)c1c(NC(=O)c2nc3ccccc3s2)sc2c1CCN(C(C)=O)C2	x	u	-3%	-2%	-17%
COc1cc(/C=C(\C#N)c2nc3ccccc3[nH]2)cc(OC)c1O	u	u	10µM*	3%	-11%
Cc1[nH]c2ccccc2c1C1c2ccccc2C(=O)N1CC(=O)N1CCN(C=O)CC1 (configuration not stated)	-10%	x	x	x	x
O=C(C1COc2ccccc2O1)N1CCCC1 (configuration not stated)	0%	14%	1%	0%	-4%
CC(=O)OCCCNc1cc(Sc2ccc(C)cc2)c2nonc2c1[N+](=O)[O-]	-26%	11%	-48%[59 µM]	0%	u
Cc1nnc(SCC2=C(C(=O)O)N3C(=O)C(NC(=O)c4cccc(F)c4F)C3SC2)s1 (configuration not stated)	-19%	56µM*	u	-1%	u
Cc1ccc(N2C(=O)N(CC(=O)Nc3cccc(Cl)c3)C(=O)C2C)cc1 (configuration not stated)	-16%	x	u	-4%	-12%
CCOC(=O)c1nc(N/N=C/c2ccccc2)sc1Br	10%	-9%	45µM*	7%	-5%
COc1cc(NC(=O)CCN2CCN(Cc3ccccc3)CC2)cc(OC)c1	7%	-10%	-3%[59 µM]	-5%	-3%
CCOc1ccc(Nc2ccc([N+](=O)[O-])c3nonc23)cc1	102%	-19%	25µM*	1%	u
O=C(CSc1nc2ccc(Cl)cc2[nH]1)Nc1ccc(S(=O)(=O)N2CCCCC2)cc1	-26%	x	x	x	x
O=C(c1ccc(Cl)cc1)N1CC2(CCN(Cc3ccc(Cl)cc3)C2)Cc2ccccc21 (configuration not stated)	2µM*	x	x	x	x
OC(CN1CCNCC1)Cn1c2ccccc2c2ccccc21 (configuration not stated)	u	0%	50µM*	-6%	-14%
Nc1ccc(-c2c3ccc(=O)cc-3oc3cc(O)ccc23)cc1C(=O)O	0%	-11%	45µM*	-2%	0%
CCCOc1c(Cl)cc(C2C3=C(CCCC3=O)OC3=C2C(=O)CCC3)cc1OCC	-66%	x	x	x	x
SMILES	12-LOX inh	Sfp PPTase inh	G9a inh	GRP78 ERSR act	VDR inhibitor
COCCNC(=S)Nc1ccc2[nH]c(=O)[nH]c2c1	-20%	-11%	18µM*	-5%	-10%
COC(=O)c1cc(OC(=O)CCS(=O)(=O)c2ccc(C)cc2)cc(C(=O)OC)c1	-14%	x	x	x	x
NNC(=O)c1cn2ccccc2n1	-5%	79µM*	3.2µM*	2%	-4%
Cc1snc2sc(C(=O)c3ccc(F)cc3)c(N)c12	-7%	40µM*	x	8%	-8%
Nc1nonc1C(=O)N/N=C/c1ccc(-c2cccc(C(=O)O)c2)o1	x	56µM*	32µM*	x	x
CC(=O)Nc1sc(N/N=C/c2ccc(O)cc2)nc1-c1ccc(C)cc1	u	-2%	13µM*	3%	-26%
O=c1c2ccccc2c(C=NC2CCS(=O)(=O)C2)c(O)n1-c1ccccc1 (configuration not stated)	0%	20%	10%[59 µM]	1%	-12%
Cc1cc(C)c2nc(NC(=O)C3CC(=O)N(Cc4ccco4)C3)sc2c1 (configuration not stated)	u	0%	-26%[59 µM]	-1%	-2%
Cc1cccc(NC(=S)NCCc2c[nH]c3ccccc23)c1	40µM*	20%	8%[59 µM]	-4%	2%
CCc1[nH]c(=S)c(C#N)c(-c2ccccc2)c1C(=O)OC	u	-11%	16µM*	-2%	-17%
CCCC(C)C(=O)Nc1nnc(Cc2ccc(OC)c(OC)c2)s1 (configuration not stated)	2%	x	x	x	x
O=C(Nc1ccc(-c2nc3ccccc3o2)cc1)c1cccc(F)c1	-24%	x	x	x	x
CCOc1ccc(N2C(=O)CC(NC3CCN(C(=O)c4cccc(Cl)c4)CC3)C2=O)cc1 (configuration not stated)	u	7%	u	-8%	13%
Cc1ccc2oc(=O)cc(CSc3nc(C)cc(C)c3C#N)c2c1	61%	x	x	x	x
CCC(NC(C)C)C(O)c1ccc(O)c(O)c1 (configuration not stated)	10µM*!	u	27µM*!	-3%	50µM*!
CC(=O)Nc1ccc(NC(=O)/C=C/c2ccc3c(c2)OCO3)cc1	-16%	15%	-27%	2%	3%
COc1nccnc1NS(=O)(=O)c1ccc(NC(=S)NC(=O)c2cccc(F)c2)cc1	u	3%	u	-2%	-22%
CCOc1ccc(S(=O)(=O)N2CCN(C(=O)CN3C(=O)NC4(CCCC4)C3=O)CC2)cc1	u	x	32µM*	-3%	-24%
Cc1nc(-c2cc3ccc(OCC(=O)NCC(C)C)cc3oc2=O)cs1	25%	x	x	x	x
COc1ccc(/C=C/C(=O)NCc2cccnc2)cc1	-5%	-4%	-4%	0%	-11%
Cc1cc(C)c(S(=O)(=O)Nc2cccc3cccnc23)c(C)c1	25%	9%	x	u	25%
CN(C)C(=O)c1cccc(-c2cc(F)c3nc(N)sc3c2)c1	43%	x	x	x	x
OCC1(CO)CCCC12COC(c1ccccc1)OC2 (configuration not stated)	3%	x	x	x	x

Screening data from PubChem.
